Compound activity deposited in PubChem by National Center for Advancing Translational Sciences (NCATS).
CHX counter: counter-screen for Shiga toxin inhibitors: cycloheximide protein synthesis inhibition. AID 2314. actives 12% (n = 300,000). max response, %. cell reporter, cycloheximide protein synthesis inhibition counterscreen; in the data active = max response mostly above about 13%, no sharp cut-off; inactive = mostly below about 14%; note: read at 38.3 µM for the half of the compounds with a filed dose
LmPK inhibitor: inhibitors of Leishmania mexicana pyruvate kinase; Q27686; purified LmPK, Kinase-Glo ATP luminescence, 1 h; Potency, µM (top dose mostly 57.5 µM), most hits filed as inhibitors; actives 0.37% (n = 290,000)
Target sequence (Q27686 whole entry, looked up): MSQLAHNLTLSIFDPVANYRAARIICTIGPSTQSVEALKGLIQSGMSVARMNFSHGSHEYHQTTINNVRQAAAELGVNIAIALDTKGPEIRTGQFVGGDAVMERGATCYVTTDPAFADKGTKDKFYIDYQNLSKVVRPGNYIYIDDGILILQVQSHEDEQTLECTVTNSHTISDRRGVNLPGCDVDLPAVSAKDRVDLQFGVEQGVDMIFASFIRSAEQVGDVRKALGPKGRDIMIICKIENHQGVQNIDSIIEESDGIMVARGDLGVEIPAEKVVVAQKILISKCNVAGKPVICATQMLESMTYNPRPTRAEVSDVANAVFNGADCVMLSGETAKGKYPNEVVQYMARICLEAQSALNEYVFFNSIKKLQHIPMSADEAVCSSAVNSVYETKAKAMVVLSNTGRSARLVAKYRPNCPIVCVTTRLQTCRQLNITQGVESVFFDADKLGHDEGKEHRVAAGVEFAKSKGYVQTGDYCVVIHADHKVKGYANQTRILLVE
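Purified LmPK (0.1 nM) with 0.5 mM PEP and 0.1 mM ADP in imidazole buffer pH 7.2 with MgCl2/KCl, 1 h at room temperature. ATP formed was read by luciferase luminescence and normalized to no-enzyme and uninhibited controls.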
TbPYK inhibitor: T. brucei pyruvate kinase inhibition; Q57TT1; TbPYK enzyme, Kinase-Glo Plus ATP luminescence, 45 min; Potency, µM (series often up to 76.8 µM), usual class: inhibitors; actives 0.12% (n = 410,000); note: nearly all actives have a fitted effect of over 50% in size
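ADP (130 uM final) triggers the TbPYK reaction after compound addition; incubation is 45 min at room temperature. Kinase-Glo Plus is then added and luminescence imaged. Normalized data are fitted to concentration-effect curves.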
Giardia FBPA inh: Giardia lamblia aldolase inhibition; A8B2U2; actives 0.71% (n = 290,000); Potency, µM (series often up to 59.6 µM), most hits filed as inhibitors; AID 2451; purified Giardia FBPA; note: nearly all actives have a fitted effect of over 55% in size
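Giardia FBPA (40 nM reagent) was preincubated 10 min at RT with compound (up to 57.5 uM final), then substrate plus GAPDH/TPI/NAD/arsenate coupling system with diaphorase/resazurin was added; resorufin fluorescence (525/598 nm) was read after 20 min.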
Shiga inhibitor: blocks Shiga toxin action in Vero cells | Vero cells, Shiga toxin protein synthesis inhibition reporter | inhibition, % at 38.7 µM | actives 9.2% (n = 290,000) | AID 2315; in the data active = inhibition mostly above about 28%, no sharp cut-off; inactive = mostly below about 43%
Sm TGR block: S. mansoni TGR enzyme inhibition; Q962Y6; purified TGR, DTNB reduction, TNB absorbance 405 nm; Potency, µM (top dose mostly 114 µM), usual class: inhibitors; actives 3% (n = 360,000); AID 485364; note: nearly all actives have a fitted effect of over 60% in size
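TGR 20 nM + NADPH 100 uM (dispensed conc.), cpd preinc 15 min RT; start with NADPH (500 uM addition) then DTNB (15 mM addition). Kinetic TNB absorbance, 405 nm filter. Four-parameter Hill fit across titration.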
Hits are given with their value; 0 = inactive; ? = inconclusive; - = no result given; + = active, no number. The entries come from a sample that favours hits as a whole. Unless noted, calls come from the whole dose curve; as a rule, active = well fitted curve in the direction sought with a large enough effect; inconclusive = small, poorly fitted or top-dose-only effect, or another doubt; inactive = no such curve, though single readings can be large; an effect the other way counts as inactive or inconclusive.

SMILES	CHX counter	LmPK inhibitor	TbPYK inhibitor	Giardia FBPA inh	Shiga inhibitor	Sm TGR block
O=C(CCS(=O)(=O)c1ccccc1)NC12CC3CC(CC(C3)C1)C2	25.2	0	0	0	0	0
CCCCOc1ccc(-c2cn3ccccc3n2)cc1[N+](=O)[O-]	62	0	0	0	103	0
COc1cc(Cl)c(NC(=O)CN(C)S(=O)(=O)c2ccc3[nH]c4c(c3c2)CCCC4)c(OC)c1	-	-	0	-	-	0
Cn1c(=NC(=O)COc2ccccc2)sc2ccccc21	42.4	0	0	0	77.8	0
CC1(C)CNC(=O)c2sc(NC(=O)c3ccccc3)nc2C1	51.1	0	0	0	109.5	0
O=C(CNC(=O)c1cccc(F)c1)N/N=C/C=C/c1ccccc1	0	0	0	0	0	0
COc1ccc(NC(=O)C(=O)NNC(=O)c2cccs2)c(OC)c1	0	0	0	-	0	0
Cc1cc(C)nc(SSc2nc(C)cc(C)n2)n1	0	0	?	0	0	0
CCN(c1ccccc1)S(=O)(=O)c1cc(Br)cc2c1N(C(=O)C1CC1)CC2	-	-	0	-	-	0
Cc1ccc(NC(=O)COC(=O)CCc2ccccc2)cc1S(=O)(=O)N1CCOCC1	-	-	0	-	-	-
CN(C)/C=C/C(=O)c1ccc(Cl)cc1	0	0	0	0	0	0
Cc1ccc(C=NNc2ccc([N+](=O)[O-])cn2)cc1	-	-	0	-	-	-
CN(C)CCCN1C(=O)c2cccc3c(Br)ccc(c23)C1=O	0	0	0	0	0	8.9µM
CCC(=O)N1CCCN(S(=O)(=O)c2ccc(C)cc2)C1c1ccc(OC)cc1 (configuration not stated)	0	0	0	-	0	0
Cc1cc(C)c(C#N)c(SCc2nnc(-c3ccccc3[N+](=O)[O-])o2)n1	47	0	0	0	70	-
CN1[C@@H]2CC[C@H]1CC(OC(c1ccccc1)c1ccccc1)C2 (some centres not stated)	0	-	0	0	0	-
Cc1ccc(C=Nc2ccccc2C(N)=O)o1	60.7	0	0	0	60.8	0
O=C(/C=C/c1ccc(S(=O)(=O)NCc2ccco2)cc1)NCc1ccccc1Cl	31	0	0	0	20	0
CCOC(=O)c1sc(N2C(=O)C(O)=C(C(=O)c3ccco3)C2c2ccco2)nc1C (configuration not stated)	0	0	0	0	0	25µM
O=C(CCc1ccccc1)NCc1ccc2c(c1)OCO2	14.0	0	0	0	0	0
COc1ccc2c(c1)c(=O)oc1cc(OCC(=O)NCC3CCC(C(=O)O)CC3)ccc12 (configuration not stated)	0	0	0	0	0	0
CCCN(CC(=O)Nc1ccccc1C)C(=O)c1ccc2ccccc2n1	-	-	0	-	-	0
O=C1CN(C(=O)CNCc2cccc(Cl)c2)c2ccccc2N1	0	0	0	?	0	45µM
Cc1cc(C(=O)Nc2ccc(Cl)cc2)n(-c2ccccc2)n1	19	0	0	0	0	0
O=C(O)CCc1ccc(-c2ccc(Cl)cc2)n1CCC(=O)O	0	0	0	0	0	22.4µM
SMILES	CHX counter	LmPK inhibitor	TbPYK inhibitor	Giardia FBPA inh	Shiga inhibitor	Sm TGR block
CCOc1ccc(NC(=O)C(C)Sc2nccn2C)cc1 (configuration not stated)	17	0	0	0	0	0
CC(=O)c1ccc(NC(=O)Cn2c3ncccc3c(=O)n2-c2ccc(C)cc2)cc1	-	-	0	-	-	0
COc1cccc(Nc2nc(-c3sc(N)nc3C)cs2)c1	23	0	0	0	+	0
CC1CN(Cc2ccc(Cl)cc2Cl)CC(C)O1 (configuration not stated)	0	0	0	?	46	0
Fc1cccc(Nc2ncnc3sccc23)c1	9.8	0	0	0	0	0
Clc1ccc(N=c2ssnc2Cl)nc1	0	0	?	0	0	0
O=C(NCCc1ccccc1)c1ccc2c(c1)OCCO2	0	0	0	-	0	0
CCCN1C(=O)/C(=C\C=C2/Sc3ccccc3N2CC)SC1=S	0	0	-	0	0	0
Clc1ccc(CSc2snnc2-c2ccccc2)c(Cl)c1	43	0	0	0	98	0
CCOC(=O)c1c(C)oc2c1c(C(c1ccccc1)N1CCOCC1)c(O)c1ccccc12 (configuration not stated)	71	0	0	?	141	10µM
Cn1c(=O)c2c(SCC(=O)N3CCOCC3)nc(-c3ccccc3Cl)nc2n(C)c1=O	0	0	0	-	0	0
